Results filed as inconclusive are left out. A call without a number means that no potency is given here. The source made the active and inactive calls. Calls come from the whole dose curve; as a rule, active = well fitted inhibition curve with a large enough effect; inconclusive = small, poorly fitted or top-dose-only effect; inactive = flat fitted curve, though single readings scatter.
How the values were obtained:
Assay in all cases: qHTS profiling for inhibitors of Plasmodium falciparum proliferation (AID 504749); note: nearly all actives have a fitted effect of over 60% in size
Details in all cases: P. falciparum in erythrocytes, SYBR Green DNA, 72 h; series mostly up to 28.7 µM
DFO2036 = test system: DFO2036
Outline: (§1)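 Fluorescence of SYBR Green-bound parasite DNA, read at 485/535 nm, served as the growth measure. Infected erythrocytes were cultured with compound 72 h; artemisinin (0.29 uM) and DMSO wells defined the normalization range.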

DIV17 = test system: DIV17
Outline: as §1

DIV30 = test system: DIV30
Outline: as §1

Dd2 = test system: Dd2
Outline: as §1

ECU = test system: ECU
Outline: as §1

FAB9 = test system: FAB9
Outline: as §1

GB4 = test system: GB4
Outline: as §1

HB3 = test system: HB3
Outline: as §1

ICS = test system: ICS
Outline: as §1

JCK = test system: JCK
Outline: as §1

N140 = test system: N140
Outline: as §1

P93_24 = test system: P93_24
Outline: as §1

P94_40 = test system: P94_40
Outline: as §1

PAD = test system: PAD
Outline: as §1

PC15 = test system: PC15
Outline: as §1

PC26 = test system: PC26
Outline: as §1

PC49 = test system: PC49
Outline: as §1

SC27B = test system: SC27B
Outline: as §1

TAB109 = test system: TAB109
Outline: as §1

DIV14 = test system: DIV14
Outline: as §1
Potency is the fitted concentration of half-maximal effect.

| SMILES | Potency (DFO2036) | Potency (DIV17) | Potency (DIV30) | Potency (Dd2) | Potency (ECU) | Potency (FAB9) | Potency (GB4) | Potency (HB3) | Potency (ICS) | Potency (JCK) | Potency (N140) | Potency (P93_24) | Potency (P94_40) | Potency (PAD) | Potency (PC15) | Potency (PC26) | Potency (PC49) | Potency (SC27B) | Potency (TAB109) | Potency (DIV14) |
| --- | --- | --- | --- | --- | --- | --- | --- | --- | --- | --- | --- | --- | --- | --- | --- | --- | --- | --- | --- | --- |
| CC1=C(/C=C/C(C)=C/C=C/C(C)=C/C=C/C=C(C)/C=C/C=C(C)/C=C/C2=C(C)C(=O)CCC2(C)C)C(C)(C)CCC1=O | inactive | inactive | inactive | inactive | inactive | inactive | inactive | inactive | inactive | inactive | inactive | inactive | inactive | inactive | inactive | inactive | inactive | inactive | inactive | – |
| CC1=C(/C=C/C(C)=C/C=C/C(C)=C/CO)C(C)(C)CCC1 | – | 16.9 µM (active) | – | 14.1 µM (active) | 10 µM (active) | inactive | – | – | 7.08 µM (active) | inactive | 8.91 µM (active) | – | – | – | – | – | – | – | – | 12 µM (active) |
| CCCCC(CC)COC(=O)CC(C(=O)OCC(CC)CCCC)S(=O)(=O)O (stereo not drawn) | – | inactive | inactive | – | – | – | inactive | – | – | – | – | – | – | – | – | inactive | – | – | – | inactive |
| O=S(=O)(O)c1cc(O)c2c(N=Nc3ccc(Nc4ccccc4)c4c(S(=O)(=O)O)cccc34)cc(S(=O)(=O)O)cc2c1 | – | – | inactive | – | inactive | inactive | inactive | inactive | – | inactive | – | – | – | inactive | – | – | – | inactive | – | – |
| CC(Cc1ccc(O)c(O)c1)C(C)Cc1ccc(O)c(O)c1 (stereo not drawn) | inactive | – | inactive | – | inactive | inactive | – | inactive | 10 µM (active) | inactive | inactive | – | – | – | – | – | inactive | inactive | – | – |
| C=C1C(=CC=C2CCC[C@@]3(C)[C@@H]2CC[C@H]3[C@H](C)CCCC(C)C)C[C@@H](O)C[C@@H]1O | – | – | inactive | 10 µM (active) | 10 µM (active) | inactive | inactive | 12.6 µM (active) | 12.6 µM (active) | inactive | 14.1 µM (active) | – | – | – | – | inactive | – | – | – | inactive |
| CCCCCCOc1ccc(C(=N)N(CCCC)CCCC)c2ccccc12 | – | 12 µM (active) | – | – | 8.91 µM (active) | – | 10.7 µM (active) | – | 2.82 µM (active) | – | – | inactive | 12.6 µM (active) | – | 10 µM (active) | – | – | – | 7.94 µM (active) | 12 µM (active) |
| CC(C)N=c1cc2n(-c3ccc(Cl)cc3)c3ccccc3nc-2cc1Nc1ccc(Cl)cc1 | inactive | inactive | inactive | inactive | inactive | inactive | inactive | inactive | 3.16 µM (active) | inactive | inactive | inactive | – | inactive | – | inactive | inactive | inactive | inactive | – |
| Cc1ccccc1OCC(O)CNCCOc1ccc(C(N)=O)cc1 (stereo not drawn) | inactive | – | inactive | inactive | inactive | inactive | – | inactive | inactive | inactive | inactive | inactive | inactive | inactive | inactive | inactive | inactive | inactive | inactive | inactive |
| CCCCC(=O)O[C@]1(C(=O)CO)[C@H](C)C[C@H]2[C@@H]3CCC4=CC(=O)C=C[C@]4(C)[C@@]3(F)[C@@H](O)C[C@@]21C | – | – | – | inactive | – | inactive | – | inactive | – | inactive | – | – | inactive | – | – | – | inactive | inactive | – | – |
| CCN(CC)CCOc1ccc(-c2nc3cc(Cl)ccc3s2)cc1 | – | 15.1 µM (active) | inactive | – | – | inactive | 16.9 µM (active) | inactive | – | inactive | inactive | – | – | – | – | inactive | inactive | inactive | – | – |
| O=C(Nc1ccc(Br)cc1)c1cc(Br)c(Br)s1 | – | – | – | – | – | inactive | – | – | – | – | – | – | – | – | inactive | – | inactive | – | – | 10.7 µM (active) |
| O=C1CSC2(CCN(CCCN3c4ccccc4Sc4ccc(Cl)cc43)CC2)N1 | – | 15.1 µM (active) | 15.1 µM (active) | – | – | inactive | 16.9 µM (active) | – | 12.6 µM (active) | inactive | – | 8.91 µM (active) | – | – | – | – | – | – | – | 15.1 µM (active) |
| COC(=O)[C@H]1[C@H]2CC3c4[nH]c5ccccc5c4CCN3C[C@@H]2CC[C@@H]1O (stereo partly drawn) | inactive | – | – | inactive | inactive | inactive | – | inactive | inactive | inactive | inactive | inactive | – | inactive | inactive | – | inactive | inactive | inactive | – |
| Clc1cc(Cl)c(OCC#CI)cc1Cl | – | 13.5 µM (active) | – | – | – | – | 10.7 µM (active) | – | 7.94 µM (active) | – | 10 µM (active) | 7.94 µM (active) | 11.2 µM (active) | 11.2 µM (active) | – | – | – | – | 11.2 µM (active) | 9.53 µM (active) |
| C#C[C@]1(O)CC[C@H]2[C@@H]3CCC4=CCCC[C@@H]4[C@H]3C(=C)C[C@@]21CC | – | inactive | inactive | inactive | – | inactive | inactive | inactive | 10 µM (active) | inactive | – | – | – | – | inactive | inactive | – | – | – | inactive |
| CCCCCC(CC)COC(=O)CC(C(=O)OCC(CC)CCCC)S(=O)(=O)O (stereo not drawn) | inactive | – | – | inactive | inactive | inactive | – | inactive | inactive | inactive | inactive | inactive | inactive | inactive | inactive | – | inactive | inactive | inactive | – |
| CN1C(=O)CN2CCc3ccccc3C2c2cc(Cl)ccc21 (stereo not drawn) | inactive | 6.01 µM (active) | – | inactive | – | inactive | – | inactive | – | inactive | – | – | inactive | – | inactive | – | inactive | – | – | – |
| IC(I)I | inactive | inactive | inactive | inactive | inactive | inactive | inactive | inactive | inactive | inactive | inactive | inactive | inactive | inactive | inactive | inactive | inactive | inactive | inactive | – |
| CN=C(NC#N)Nc1ccc(C2=NNC(=O)C[C@@H]2C)cc1 | inactive | – | – | inactive | inactive | inactive | – | inactive | inactive | inactive | inactive | inactive | inactive | inactive | inactive | – | inactive | inactive | inactive | – |
| O=C(O)c1cc(=O)c2c3nc4ccccc4oc-3cc(=O)c2[nH]1 | inactive | – | inactive | 12.6 µM (active) | – | inactive | 16.9 µM (active) | 12.6 µM (active) | 0.891 µM (active) | inactive | inactive | – | inactive | – | – | – | inactive | – | – | – |
| CCOc1ccc(N=Nc2ccc(N)cc2N)cc1 | inactive | – | inactive | inactive | – | inactive | – | inactive | – | inactive | inactive | – | – | – | inactive | inactive | inactive | – | inactive | – |
| CCOC(=O)C1=CC2(CC)CCCN3CCc4c(n1c1ccccc41)C32 (stereo not drawn) | 11.2 µM (active) | – | – | 12.6 µM (active) | 11.2 µM (active) | 7.94 µM (active) | – | 12.6 µM (active) | 10 µM (active) | – | 8.91 µM (active) | 7.94 µM (active) | 12.6 µM (active) | 11.2 µM (active) | 11.2 µM (active) | – | – | 10 µM (active) | 7.94 µM (active) | – |
| COc1cc(-c2ccc(-[n+]3nc(-c4ccccc4)nn3-c3ccc([N+](=O)[O-])cc3)c(OC)c2)ccc1-[n+]1nc(-c2ccccc2)nn1-c1ccc([N+](=O)[O-])cc1 | – | 15.1 µM (active) | 12 µM (active) | – | 12.6 µM (active) | – | 12 µM (active) | – | 8.91 µM (active) | – | – | – | 10 µM (active) | – | – | 15.1 µM (active) | – | – | – | 12 µM (active) |
| O=C(O)c1cc(O)c2c(c1)[O][Bi][O]2 | inactive | – | inactive | inactive | inactive | inactive | inactive | inactive | inactive | inactive | inactive | inactive | inactive | inactive | inactive | inactive | inactive | inactive | inactive | inactive |

From PubChem BioAssay (NCATS)
